Assay results published in the supplement of paper PMC3545927.
The other results are listed elsewhere or left out. How many sequences the whole screen found active is unknown.

B1: HC1859 (peptide)
chain: CATPPCSGSWAGNASASA
B2: HC522 (peptide)
chain: CAFLLLADARAGNASASA
B3: HC972 (peptide)
chain: CAPLLYRLGAAGNASASA
B4: HC1440 (peptide)
chain: CAMAKNEVFCAGNASASA
B5: HC312 (peptide)
chain: CAGCNCSIYPAGNASASA
B6: FS-1537 (peptide)
chain: CAIVARNHRDAGNASASA
B7: FS-805 (peptide)
chain: CAITARYHRDAGNASASA
B8: FS-1261 (peptide)
chain: CARKPRVKRPAGNASASA
B9: HC1913 (peptide)
chain: CATTPCSGRWAGNASASA
B10: FS-1456 (peptide)
chain: CAGKRRSRRQAGNASASA
B11: FS-1337 (peptide)
chain: CAHKHRSNRQAGNASASA
B12: FS-1400 (peptide)
chain: CARKPKRKRWAGNASASA
B13: FS-3138 (peptide)
chain: CASSRRDSSWAGNASASA
B14: FS-193 (peptide)
chain: CASKRRDKRWAGNASASA
B15: FS-1604 (peptide)
chain: CAPWNRKNRQAGNASASA
B16: HC1151 (peptide)
chain: CAWDWICEVLAGNASASA
B17: HC847 (peptide)
chain: CAIPFYGKAIAGNASASA
B18: HC1628 (peptide)
chain: CAGGRAAICGAGNASASA
B19: HC1563 (peptide)
chain: CATRDPTTPLAGNASASA
B20: HC1601 (peptide)
chain: CAPIIQRLHGAGNASASA
B21: HC2161 (peptide)
chain: CANVVTSTWVAGNASASA
B22: FS-1487 (peptide)
chain: CASKRRARRQAGNASASA
B23: FS-1412 (peptide)
chain: CASKRRSRRQAGNASASA
B24: FS-698 (peptide)
chain: CANVVRARRQAGNASASA
B25: HC1417 (peptide)
chain: CAPPHSAKSKAGNASASA
B26: HC1930 (peptide)
chain: CATTPCSGSVAGNASASA
B27: HC194 (peptide)
chain: CAKARRPEGRAGNASASA

Target: furin, P09958
Test: furin cleavage Z-score vs untreated control; higher = more cleavage, active = 3.5 or more, inactive = 1 or less, 8 variable residues between constant flanks
In short: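 Sequencing of released DNA, tagged with adapters by PCR, gave read counts used as abundance. That DNA was freed when purified furin cut N-terminally bead-bound 8-mer peptides fused to a cDNA oligonucleotide, in 0.01 ml reactions at 1:10 enzyme:substrate in 50 mM HEPES pH 7.5 with CaCl2 and NaCl, lasting 7.5, 15 or 30 min. The cleavage Z-score was the lowess-adjusted log count versus furin-free reactions, scaled by median absolute deviation.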

furin, P09958, sequence (P09958 whole entry): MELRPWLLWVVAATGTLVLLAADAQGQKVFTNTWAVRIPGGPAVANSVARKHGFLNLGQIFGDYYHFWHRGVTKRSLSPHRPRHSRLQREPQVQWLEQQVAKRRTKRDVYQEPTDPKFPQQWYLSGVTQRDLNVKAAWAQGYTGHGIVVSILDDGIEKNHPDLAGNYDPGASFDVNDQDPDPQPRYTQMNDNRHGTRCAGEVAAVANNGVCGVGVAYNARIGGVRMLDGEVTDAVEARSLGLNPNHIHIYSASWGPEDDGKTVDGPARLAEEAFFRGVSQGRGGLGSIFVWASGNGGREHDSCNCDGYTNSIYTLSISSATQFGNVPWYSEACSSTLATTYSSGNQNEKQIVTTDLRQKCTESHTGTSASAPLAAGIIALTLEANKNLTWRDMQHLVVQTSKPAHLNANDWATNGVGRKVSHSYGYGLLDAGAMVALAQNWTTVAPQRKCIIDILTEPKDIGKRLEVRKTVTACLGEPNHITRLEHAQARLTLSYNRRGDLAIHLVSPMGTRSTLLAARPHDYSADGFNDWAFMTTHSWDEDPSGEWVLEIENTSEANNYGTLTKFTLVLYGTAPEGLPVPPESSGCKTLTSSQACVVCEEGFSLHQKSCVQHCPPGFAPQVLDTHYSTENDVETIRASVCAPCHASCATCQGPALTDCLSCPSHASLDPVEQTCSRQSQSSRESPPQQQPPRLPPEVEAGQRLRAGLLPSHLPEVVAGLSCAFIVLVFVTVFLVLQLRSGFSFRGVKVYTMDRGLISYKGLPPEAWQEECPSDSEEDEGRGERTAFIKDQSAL

Row | Sequence | furin cleavage Z-score (7.5 min) | furin cleavage Z-score (15 min) | furin cleavage Z-score (30 min)
1 | B1 | -0.56 (inactive) | -0.533 (inactive) | -0.721 (inactive)
2 | B2 | -0.934 (inactive) | -0.696 (inactive) | -0.66 (inactive)
3 | B3 | 0.619 (inactive) | -1.01 (inactive) | 0.0559 (inactive)
4 | B4 | 0.471 (inactive) | 0.162 (inactive) | 0.531 (inactive)
5 | B5 | 0.264 (inactive) | -0.894 (inactive) | 0.418 (inactive)
6 | B6 | 4.29 (active) | 3.17 | 2.88
7 | B7 | 2.27 | 3.38 | 4.17 (active)
8 | B8 | 1.31 | 0.832 (inactive) | 1.57
9 | B9 | -1.94 (inactive) | 0.288 (inactive) | -0.595 (inactive)
10 | B10 | 9.9 (active) | 10.6 (active) | 6.67 (active)
11 | B11 | 1.05 | 3.88 (active) | 1.67
12 | B12 | 8.47 (active) | 10.9 (active) | 7.59 (active)
13 | B13 | -0.452 (inactive) | -0.483 (inactive) | -0.978 (inactive)
14 | B14 | 8.33 (active) | 9.38 (active) | 9.36 (active)
15 | B15 | -0.25 (inactive) | 0.846 (inactive) | 3.14
16 | B16 | -0.473 (inactive) | 1.19 | 1.97
17 | B17 | -0.737 (inactive) | -1.38 (inactive) | 0.0496 (inactive)
18 | B18 | -1.4 (inactive) | -1.23 (inactive) | -0.629 (inactive)
19 | B19 | 0.197 (inactive) | -2.67 (inactive) | -1.41 (inactive)
20 | B20 | -1.06 (inactive) | -0.433 (inactive) | -1.21 (inactive)
21 | B21 | -0.344 (inactive) | 0.91 (inactive) | 0.172 (inactive)
22 | B22 | 7.99 (active) | 8.93 (active) | 6.94 (active)
23 | B23 | 8.55 (active) | 8.01 (active) | 5.96 (active)
24 | B24 | 12.8 (active) | 12 (active) | 10.3 (active)
25 | B25 | -1.76 (inactive) | -0.582 (inactive) | -0.397 (inactive)
26 | B26 | 0.2 (inactive) | 0.581 (inactive) | 1.22
27 | B27 | -0.782 (inactive) | -1.19 (inactive) | -0.268 (inactive)
